D3 ag: D3 dopamine receptor (human) agonism | P35462 | D3R DiscoveRx beta-arrestin cells, luminescence, 90 min | max activation, % | 0.58% of 410,000 active; in the data active means max activation above about 30%; further: 0% is about no effect
Target sequence (P35462 whole entry, looked up): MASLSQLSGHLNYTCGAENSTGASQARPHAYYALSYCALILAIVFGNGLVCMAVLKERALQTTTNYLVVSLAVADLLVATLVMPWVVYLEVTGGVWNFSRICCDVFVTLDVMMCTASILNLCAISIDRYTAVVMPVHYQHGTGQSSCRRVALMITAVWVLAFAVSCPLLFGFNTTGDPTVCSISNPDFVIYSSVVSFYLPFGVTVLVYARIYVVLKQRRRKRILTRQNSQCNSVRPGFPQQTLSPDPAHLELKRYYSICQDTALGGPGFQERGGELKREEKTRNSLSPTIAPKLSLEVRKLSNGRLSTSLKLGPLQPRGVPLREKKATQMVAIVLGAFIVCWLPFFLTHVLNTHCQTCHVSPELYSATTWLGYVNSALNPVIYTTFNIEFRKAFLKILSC
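Agonist mode: compounds and dopamine controls were applied to plated cells for 90 min at 37 degrees C after an overnight attachment at 1500 cells/well. Luminescent read-out followed 30 - 60 minutes at room temperature with DiscoveRx detection reagent.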
DRD3 antagonist: D3 dopamine receptor (human) antagonism. P35462. max response, negative = inhibition, %. 2.5% of 360,000 active. D3R cells, DiscoveRx beta-arrestin luminescence, antagonist mode; stronger effect = lower value. AID 652054; in the data active means max response below about -50%; inconclusive means no clear call, values can overlap the other calls; further: on the % scale 0 is the no-effect control and ±100 the full control effect
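Cells plated overnight at 1500 cells/well, then exposed to library compounds with dopamine controls for 90 minutes at 37 degrees C. DiscoveRx reagent added for 30–60 minutes at room temperature; luminescence read, quantitative HTS format.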
D1 agonist: activates the human D1 dopamine receptor; HEK293 T-REx D1 cells, calcium flux, agonist mode; 1% of 360,000 active; activation, % at 2 µM; P21728; in the data active means activation above about 30%; further: 0% is about no effect
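Agonism was scored from calcium flux recorded over 180 s (1 read/s) after pintool compound addition, following a 10-cycle baseline. Cells were inducible force-coupled HEK293 TREx D1, plated overnight at 30 C and loaded with no-wash calcium dye.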
D1 potentiator: human D1 dopamine receptor positive modulation; potentiation, % at 10 µM; P21728; AID 504651; HEK293 TREx D1 cells, calcium flux, dopamine EC20 potentiation; 0.036% of 360,000 active; in the data active means potentiation above about 30%; further: 0% is about no effect
D1 antag: blocks dopamine activation of the human D1 receptor; HEK293 TREx D1 cells, calcium flux, dopamine EC80; stronger effect = lower value; activity change, negative = inhibition, % at 10 µM; 3.2% of 360,000 active; in the data active means activity change below about -30%; further: on the % scale 0 is the no-effect control and ±100 the full control effect
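Kinetic fluorescence of a calcium dye serves as the read-out. D1-expressing Hek293 Trex cells, induced overnight at 30 C, are exposed to compound for 180 s before an EC80 dopamine addition, then read 180 s further.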
Chronic BCR inh: inhibitors of chronic active B-cell receptor signaling | ABC-DLBCL IkBa-CBG/CBR reporter, luminescence ratio, 4 h | Potency, µM (titrated, usually from 46.1 µM), for the others: top-dose activity change, negative = inhibition, usual class: inhibitors | 0.05% of 340,000 active; active means well fitted inhibition curve with a large enough effect in the signal ratio, with a control signal flat, not every such curve was filed as active; inconclusive means small, poorly fitted or top-dose-only effect, or effect the other way, or a change in a side signal; the % refers to the signal ratio;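 further: potency means the concentration at half of the fitted maximal effect; plate controls were basal doxycycline-induced cells for no effect and cells given 10 µM MG132 for full effect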
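Compounds up to 46 uM were incubated four hours with TMD8 cells whose green CBG68 luciferase is fused to IkappaBalpha; red CBR luminescence normalised the signal, and concentration-effect curves were fitted to fusion, red and ratio data.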
The depositor's hits bear a star; u = inconclusive; x = not tested or not shown; ! = a repeat was not active. Only some compounds are listed: those with a hit (about 6% of all), similar ones and a draw of the others.

SMILES	D3 ag	DRD3 antagonist	D1 agonist	D1 potentiator	D1 antag	Chronic BCR inh
O=C(Cn1c2ncccc2c(=O)n1-c1ccccc1)NCc1ccccc1Cl	6	x	4	6	8	x
O=C(NCCN1CCN(Cc2ccccc2)CC1)C1CC(=O)N(C2CCCC2)C1 (stereo not given)	-18	-8	1	-6	18	-4%
Cn1ccnc1SCC(=O)Nc1cccc(C(F)(F)F)c1	-13	-10	2	0	-19	u
O=C(NCc1ccc(F)cc1)C1C2C=CC3(CN(Cc4cccnc4)C(=O)C13)O2 (stereo not given)	31*	-17	4	-4	8	0%
CC(=O)N(C1CC(C)C(C#N)(C#N)C1(C#N)C#N)N(C)C (stereo not given)	-18	-71*	3	5	4	u
O=C(Nc1cccc(O)c1)c1cc(-c2cccs2)on1	-1	7	9	-8	-38*	u
CC(=O)NC(NC(=S)Nc1ccc(N=Nc2ccccc2)cc1)C(Cl)(Cl)Cl (stereo not given)	-4	u	17	-10	-44*	u
O=C(/C=C/c1cccc([N+](=O)[O-])c1)Nc1cccc(NC(=O)c2cccs2)c1	11	7	2	0	-46*	u
Cc1cccn2c(=O)c(/C=C3\SC(=S)NC3=O)c(NCCCN3CCOCC3)nc12	-18	-25	29	0	2	u
Clc1ccc(CN2CC[C@H]3C=CCc4cccc(c43)C2)cc1	-13	-84*	-1	-2	x	-4%
Cc1nnc(SCC(=O)NC2CCCc3c2cnn3-c2ccc(F)cc2F)o1 (stereo not given)	3	15	0	-8	12	7%
CC1(C(=O)NS(=O)(=O)c2cccc(C#N)c2)CCN1C(=O)CCC1CCCC1 (stereo not given)	5	23	x	x	x	x
CC1=CC(c2ccccc2)n2nc(N3C(=O)c4ccccc4C3=O)nc2N1 (stereo not given)	5	-15	-2	2	-5	-2%
COc1cn(CC(=O)Nc2ccc(C)cc2C)c(CN2CCCCC2)cc1=O	1	x	1	-3	7	8%
CCS(=O)(=O)c1ncc(Cl)c(C(=O)NCc2ccccc2)n1	-17	x	1	-3	-33*	x
CCC1CCc2sc(C(=O)NCC(c3ccccc3OC)N3CCCC3)cc2C1 (stereo not given)	-19	u	9	x	21	-29%
COc1ccccc1Nc1nc(N)nc(CN2CCN(Cc3ccccc3)CC2)n1	0	-23	0	-5	-37*	-3%
CCC(=O)N1CCCc2cc(S(=O)(=O)N3CCC(C(=O)NC4CCCCC4)CC3)ccc21	-14	x	2	4	4	x
CCc1ccccc1Nc1nn2c(=O)c3ccc(C(=O)NCCC4=CCCCC4)cc3nc2s1	-13	x	2	-3	-4	x
CC(C)(C)OC(=O)C[C@H]1C/C=C\C[C@@H](CC(=O)NCCO)C(=O)NC[C@H](c2ccccc2)OC1=O	17	29	x	x	x	0%
CC(=O)O[C@]1(C(C)=O)CC[C@H]2[C@@H]3C=C(Cl)C4=CC(=O)[C@@H]5C[C@@H]5[C@]4(C)[C@H]3CC[C@@]21C	14	-85*!	-1	5	x	2%
Cc1ccc([N+](=O)[O-])cc1NC(=O)CN1CCC(C)CC1	-12	-84*	0	8	5	3%
Cc1cccc(/C=N\NC(=O)c2csnn2)c1	-14	-91*	11	1	3	u
CCN(CCNCC(O)COc1ccccc1C(C)C)c1cccc(C)c1 (stereo not given)	-7	-16	56*	14	-27	u
Cc1ccc(N2C(=O)C(c3c(C)[nH]n(-c4ccccc4)c3=O)(C(F)(F)F)C3=C2CC(C)(C)CC3=O)cc1 (stereo not given)	3	-75*	1	4	13	-1%
SMILES	D3 ag	DRD3 antagonist	D1 agonist	D1 potentiator	D1 antag	Chronic BCR inh
COc1ccccc1NC(=O)c1nnn(Cc2ccccc2)c1NC(=O)C(F)(F)F	-13	-22	2	8	-1	-1%
O=S(=O)(c1ccc(Cl)cc1)c1nnn2c1nc(NCc1ccccc1)c1sccc12	-3	x	2	-5	1	x
COCCOC(=O)c1c(-c2ccccc2)c(-c2ccccc2)nn(C)c1=O	11	x	4	0	3	x
CCCn1cnc2c(c1=O)c1nc3ccccc3nc1n2CCc1ccccc1	19	-53*	1	-2	-4	4%
Cc1cc(OCCN2CCOCC2)ccc1Cl	2	-24	5	-2	-94*	-1%
O=C(CN1CCN(c2ccccn2)CC1)Nc1ccc(F)c(F)c1	22	18	3	1	5	-3%
Cc1cccc(Nc2c(-c3ccc(N4CCOCC4)cc3)nc3ncccn23)c1	4	-15	2	-3	1	u
CCn1c(N2CCN(S(=O)(=O)c3ccccc3C(F)(F)F)CC2)nc2ccccc21	32*	5	6	-4	-2	-9%
COc1cccc(C(=O)NC2CC3CCCC(C2)N3CC(=O)Nc2ccc(N(C)C)cc2)c1 (stereo not given)	-2	8	0	-3	10	7%
C#CCNC(=O)C1=C[C@@H](c2ccc(Br)cc2)C[C@@H](OCc2ccc(CO)cc2)O1	-12	-13	-5	-4	-31*	1%
CC(=O)N(c1ccccc1C)C1CCCC1	1	0	0	-4	4	0%
CN(C)S(=O)(=O)c1ccc2c(c1)nnn2CCNC(=O)Nc1ccc(Cl)cc1	9	x	0	0	-7	x
CCc1ccc(NC(=O)CC2C(=O)N(c3cccc(OC)c3)C(=O)N2Cc2ccco2)cc1 (stereo not given)	5	x	-1	-1	-6	x
COCCNC(=O)c1cc(S(=O)(=O)N(C)C2CCCCC2)ccc1Cl	1	18	x	x	x	x
COc1ccc(NC(=O)Cn2c(=O)n(CCC(=O)NCc3ccccc3OC)c(=O)c3ccccc32)cc1Cl	-14	x	-2	1	-2	x
Cc1cccc(NC(=O)c2ccccc2SCc2ccc(F)cc2)n1	4	24	3	0	-34*	1%
CCOC(=O)C1CCC(CN(Cc2ccccc2)S(=O)(=O)c2ccc(Br)cc2)CC1 (stereo not given)	0	x	14	-2	-25	-3%
O=C(Nc1ccc(F)c(F)c1)C1CCCN(S(=O)(=O)c2cccc3nonc23)C1 (stereo not given)	-11	0	33*!	-9	-13	u
COc1ccc(OCC(=O)N2CCN(c3cccc(Cl)c3)CC2)cc1	-7	-16	-1	0	5	2%
CCc1ccc(-c2nc(CN3CCC(C(=O)N4CCN(c5ccccc5)CC4)CC3)c(C)o2)cc1	3	9	43*	-6	-35*	-9%
COc1ccc(N(CC(C)C)S(=O)(=O)c2nnc(NC(=O)c3ccco3)s2)cc1	-16	-91*	0	0	1	13%
CCN1C=C(Cc2ccc(F)cc2)C2=C(C1)C(c1ccc(F)cc1)C(C#N)=C(N)O2 (stereo not given)	-24	u	2	-6	-55*	u
CCOc1ccccc1NC(=S)NC(=O)CCCOc1ccc(Cl)cc1Cl	-6	-109*	5	7	-6	u
C=CCCC1CN(CCCC)S(=O)(=O)c2c(F)cccc2O1 (stereo not given)	35*	23	x	x	x	x

Compound activity: PubChem BioAssay, National Center for Advancing Translational Sciences (NCATS)
